Experimental data taken from PubChem BioAssay (NCI).
“And” between values parts separate entries of the source, which are not always exact repeats. Equal values may be shown once. About 83,000 compounds went through this panel and 20% of them were active in at least one assay; those are over-represented in the sample as a whole.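 Note: values are percent growth. 100 is the growth of untreated cells, values between 100 and 0 indicate rising inhibition; between -100 and 0 indicates cell death.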 The source made the active and inactive calls. The calls were made as follows: active = growth percent below 10; inactive = the rest.

System: 786-0 renal
Assay: NCI-60 one-dose screen, 48 h (100 = growth as untreated, 0 = no growth, -100 = all killed)
Conditions: 10 µM unless noted

Row | Structure (SMILES) | growth
1 | CCCCNC(=O)c1ccccc1C | 92.9% (inactive)
2 | CC1(C)CC(=O)NC1=O | 97.6% (inactive)
3 | COc1ccc(C(=O)C(O)c2ccc(OC)cc2)cc1 (centres undefined) | 103% (inactive)
4 | COc1ccc2nccc(Cl)c2c1 | 94.7% (inactive)
5 | O=C(c1ccccc1)C1(Br)CCCCC1 | 91.5% (inactive)
6 | CN(C=O)c1ccccc1 | 97.1% (inactive)
7 | CCOCCC(=O)O | 103% (inactive)
8 | Cc1cc2ccccc2c2cc3ccccc3cc12 | 110% (inactive)
9 | CS(=O)(=O)OCC1NC(=O)C(COS(C)(=O)=O)NC1=O (centres undefined) | 97.8% (inactive) and 99.1% (inactive)
10 | Clc1ccc(/C=C/c2ccc3ccccc3n2)cc1 | 55.3% (inactive) and 97.8% (inactive) and 100% (inactive)
11 | CCOC(=O)C1=CC(=O)CC(C)(C)O1 | 110% (inactive) and 116% (inactive)
12 | CC(=O)Oc1cc(C)c(OC(C)=O)c(C)c1C | 108% (inactive)
13 | COc1ccc(/C=N/Nc2nc3ccccc3s2)cc1 | 111% (inactive)
14 | CC1CCC(=O)N1c1ccc(N)cc1 (centres undefined) | 106% (inactive)
15 | Cc1ccc(N)cc1S(=O)(=O)O | 107% (inactive) and 98.5% (inactive)
16 | CCOC(C)=N | 100% (inactive)
17 | O=C(c1ccc(Cl)cc1)C1C(c2ccccc2)C1[N+](=O)[O-] (centres undefined) | 98.8% (inactive)
18 | CC(CN(C)C)CN1c2ccccc2Sc2ccccc21 (centres undefined) | 59.5% (inactive) and 45% (inactive) and 69.1% (inactive)
19 | CCCC(=O)OCC(COC(=O)CCC)OC(=O)CCC | 102% (inactive)
